Where “and” joins values, the source holds several entries; their conditions need not be identical. Equal values may be shown once. Inconclusive results are not listed. Entries that show only a call come without a potency. Calls of active or inactive are those of the source. Unless noted, calls follow the shape of the dose curve; as a rule, active = well fitted curve in the direction sought with a large enough effect in the repeat runs; inconclusive = weak or mixed curves; inactive = no such curve, though single readings can be large; an effect the other way counts as inactive or inconclusive.
Experiments:
[1] = qHTS assay to identify small molecule agonists of the estrogen receptor beta (ER-beta) signaling pathway - cell viability counter screen (AID 1259380); also: nearly all actives have a fitted effect of over 30% in size
Outline: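 Compounds dissolved in DMSO were pin-transferred onto ER-beta-UAS-bla HEK293T cells that had settled 6 hr, and exposure ran 16 hr at 37C. Following the reporter read, CellTiter-Glo luminescence after 30 min at room temperature indicated cytotoxicity.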

[2] = molecular target: Androgen receptor (Homo sapiens) (UniProt P10275); assay: qHTS assay to identify small molecule agonists of the androgen receptor (AR) signaling pathway in the presence of an antagonist (AID 1259381; calls by dose curve; also: nearly all actives have a fitted effect of over 15% in size)
Sequence of Androgen receptor (Homo sapiens) (P10275 whole entry, looked up): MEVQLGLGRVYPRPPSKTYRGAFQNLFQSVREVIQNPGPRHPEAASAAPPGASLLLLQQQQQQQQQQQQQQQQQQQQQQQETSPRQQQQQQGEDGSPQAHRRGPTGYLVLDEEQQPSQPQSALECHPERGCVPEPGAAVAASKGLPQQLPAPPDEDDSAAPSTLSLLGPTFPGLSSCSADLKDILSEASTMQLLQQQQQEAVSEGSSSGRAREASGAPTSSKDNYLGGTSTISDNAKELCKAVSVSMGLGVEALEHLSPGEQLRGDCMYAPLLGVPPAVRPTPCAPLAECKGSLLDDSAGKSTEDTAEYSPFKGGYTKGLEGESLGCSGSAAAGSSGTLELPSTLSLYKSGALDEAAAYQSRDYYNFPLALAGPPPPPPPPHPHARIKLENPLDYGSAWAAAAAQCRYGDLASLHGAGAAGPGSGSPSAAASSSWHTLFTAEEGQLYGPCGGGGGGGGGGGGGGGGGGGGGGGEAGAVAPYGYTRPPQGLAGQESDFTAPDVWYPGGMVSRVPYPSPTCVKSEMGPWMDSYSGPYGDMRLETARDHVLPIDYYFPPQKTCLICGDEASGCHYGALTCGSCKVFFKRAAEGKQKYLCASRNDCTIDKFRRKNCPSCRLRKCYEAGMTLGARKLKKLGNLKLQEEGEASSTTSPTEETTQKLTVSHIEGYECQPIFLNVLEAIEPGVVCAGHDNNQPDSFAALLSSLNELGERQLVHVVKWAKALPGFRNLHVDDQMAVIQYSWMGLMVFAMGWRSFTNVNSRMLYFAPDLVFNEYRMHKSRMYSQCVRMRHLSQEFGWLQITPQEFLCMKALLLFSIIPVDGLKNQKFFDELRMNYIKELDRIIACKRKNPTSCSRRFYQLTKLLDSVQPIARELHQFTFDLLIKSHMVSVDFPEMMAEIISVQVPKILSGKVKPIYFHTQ
Outline: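 Plated MDA-kb2 cells (3,000/well) were pre-incubated 5hr, given nilutamide (3.0uM final) or buffer, then dosed with compounds in DMSO at 15 concentrations. Luciferase activity was quantified by luminescence after 16hr at 37C.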

[3] = qHTS assay to identify small molecule antagonists of the estrogen receptor beta (ER-beta) signaling pathway - cell viability counter screen (AID 1259382);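 also: HEK293T cells carrying ER-beta-UAS-bla reporter stimulated with estradiol; series mostly up to about 92 µM; nearly all actives have a fitted effect of over 55% in size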
Outline: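 CellTiter-Glo ATP luminescence measured after the LiveBLAzer read in the same wells; ER-beta-UAS-bla HEK293T cells, 16 hr compound treatment with 1nM 17-beta-estradiol agonist at 37C, 5% CO2.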

[4] = molecular target: Estrogen receptor (Homo sapiens) (UniProt P03372); assay: qHTS assay to identify small molecule agonists of the estrogen receptor alpha (ER-alpha) signaling pathway in the presence of an antagonist (AID 1259383; calls by dose curve; also: top concentration of the series differs between compounds; nearly all actives have a fitted effect of over 15% in size)
Sequence of Estrogen receptor (Homo sapiens) (P03372 whole entry, looked up): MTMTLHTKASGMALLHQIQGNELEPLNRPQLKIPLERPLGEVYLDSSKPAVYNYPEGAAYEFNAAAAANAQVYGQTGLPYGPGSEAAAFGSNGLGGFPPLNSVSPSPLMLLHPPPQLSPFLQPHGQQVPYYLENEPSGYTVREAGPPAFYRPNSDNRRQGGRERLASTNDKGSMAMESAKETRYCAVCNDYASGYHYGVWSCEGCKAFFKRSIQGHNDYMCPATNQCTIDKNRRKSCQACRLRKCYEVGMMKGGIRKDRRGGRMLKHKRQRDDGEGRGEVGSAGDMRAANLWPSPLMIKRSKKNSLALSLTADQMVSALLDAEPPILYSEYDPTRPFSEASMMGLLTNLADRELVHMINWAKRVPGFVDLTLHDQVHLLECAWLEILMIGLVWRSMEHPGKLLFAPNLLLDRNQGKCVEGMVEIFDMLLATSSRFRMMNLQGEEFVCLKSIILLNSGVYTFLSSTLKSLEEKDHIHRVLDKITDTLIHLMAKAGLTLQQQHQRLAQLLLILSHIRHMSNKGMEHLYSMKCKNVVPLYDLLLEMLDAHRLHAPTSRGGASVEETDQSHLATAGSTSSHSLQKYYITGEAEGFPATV
Outline: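 Luminescent ERE-luciferase reporter, VM7Luc4E2 cells (endogenous ER-alpha); 10.0nM ICI-182,780 final; 15-point compound titration; 22hr at 37C; ONE-Glo, 30min RT.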

[5] = qHTS assay to identify small molecule agonists of the estrogen receptor alpha (ER-alpha) signaling pathway in the presence of an antagonist - cell viability counter screen (AID 1259386);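 also: cells exposed to compounds for 22 h at 37 °C before the viability read; nearly all actives have a fitted effect of over 30% in size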; also: potency is read from the fitted curve at half-maximal effect
Outline: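 Using estrogen-depleted VM7Luc4E2 cells, the 15-concentration compound series was applied together with 10.0nM ICI-182,780 and incubated 22hr at 37C/5% CO2. Cell viability was then scored by CellTiter-Fluor.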

[6] = molecular target: Progesterone receptor (Homo sapiens) (UniProt P06401); assay: qHTS assay to identify small molecule agonists of the progesterone receptor (PR) signaling pathway (AID 1346784; calls by dose curve; also: nearly all actives have a fitted effect of over 30% in size)
Sequence of Progesterone receptor (Homo sapiens) (P06401 whole entry, looked up): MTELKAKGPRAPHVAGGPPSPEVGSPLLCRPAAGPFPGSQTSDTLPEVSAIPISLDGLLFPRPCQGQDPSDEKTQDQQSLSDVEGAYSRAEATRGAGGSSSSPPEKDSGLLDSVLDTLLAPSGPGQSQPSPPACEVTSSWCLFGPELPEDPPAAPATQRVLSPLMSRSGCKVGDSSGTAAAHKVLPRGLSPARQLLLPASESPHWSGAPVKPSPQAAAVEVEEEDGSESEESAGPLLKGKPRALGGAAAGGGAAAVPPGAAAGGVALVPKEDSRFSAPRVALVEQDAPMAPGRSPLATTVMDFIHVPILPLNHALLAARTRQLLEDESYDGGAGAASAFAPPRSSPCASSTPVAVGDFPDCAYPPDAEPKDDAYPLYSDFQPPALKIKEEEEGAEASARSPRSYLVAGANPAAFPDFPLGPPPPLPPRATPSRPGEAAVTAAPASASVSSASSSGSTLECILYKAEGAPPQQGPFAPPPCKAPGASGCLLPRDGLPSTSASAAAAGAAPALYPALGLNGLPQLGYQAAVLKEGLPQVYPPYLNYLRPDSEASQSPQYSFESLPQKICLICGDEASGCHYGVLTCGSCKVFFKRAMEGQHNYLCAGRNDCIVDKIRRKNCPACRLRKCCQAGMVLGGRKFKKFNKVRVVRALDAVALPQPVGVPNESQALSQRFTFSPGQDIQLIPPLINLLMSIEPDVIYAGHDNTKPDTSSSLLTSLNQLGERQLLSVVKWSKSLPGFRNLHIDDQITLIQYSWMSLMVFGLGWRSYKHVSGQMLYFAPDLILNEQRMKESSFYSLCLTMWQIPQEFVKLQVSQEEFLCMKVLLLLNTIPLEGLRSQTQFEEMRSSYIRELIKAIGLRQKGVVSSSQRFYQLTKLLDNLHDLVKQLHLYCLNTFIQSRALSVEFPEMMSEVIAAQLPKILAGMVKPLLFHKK
Outline: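 Using charcoal-stripped serum (2%) to limit endogenous steroids, PR-UAS-bla HEK 293T cells received compounds for 16 hr at 37C after 6 hr plating; beta-lactamase FRET fluorescence was recorded following 2 hr substrate loading at room temperature.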

[7] = molecular target: Progesterone receptor (Homo sapiens) (UniProt P06401); assay: qHTS assay to identify small molecule antagonists of the progesterone receptor (PR) signaling pathway (AID 1346795; active = well fitted inhibition curve with a large enough effect in the signal ratio in the repeat runs, not every such curve was filed as active; the % refers to the signal ratio)
Outline: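 Inhibition of R5020-induced (1 nM final) beta-lactamase reporter signal in PR-UAS-bla HEK293T cells was scored by FRET fluorescence after overnight (16 hr) compound treatment.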

[8] = qHTS assay to identify small molecule agonists of the progesterone receptor (PR) signaling pathway - cell viability counter screen (AID 1346799; calls by dose curve; also: nearly all actives have a fitted effect of over 45% in size)
Outline: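 Cytotoxicity in PR-bla HEK293T cells: 16 h compound, 37C; CellTiter-Glo added post-FRET read; luminescence after 30 min RT.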

[9] = qHTS assay to identify small molecule antagonists of the TGF-beta/Smad signaling pathway - cell viability counter screen (AID 1346824); also: nearly all actives have a fitted effect of over 50% in size
Outline: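 SBE-bla HEK 293T cells, incubated overnight, then compound plus 0.25 ng/mL TGF-beta1 (stock added) for 5 hr at 37 C. Viability was read in the same wells by CellTiter-Glo luminescence after 30 min at room temperature.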

[10] = qHTS assay to identify small molecule agonists of the TGF-beta/Smad signaling pathway - cell viability counter screen (AID 1346829); also: top concentration of the series differs between compounds; nearly all actives have a fitted effect of over 45% in size
Outline: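 Tox21 qHTS format: SBE-bla HEK 293T cells treated with DMSO-dissolved compounds for 5 hr; CellTiter-Glo luminescence after 30 min at room temperature.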

[11] = qHTS assay to identify small molecule agonists of the TGF-beta/Smad signaling pathway (AID 1346859; active = well fitted activation curve with a large enough effect in the signal ratio in the repeat runs, not every such curve was filed as active; the % refers to the signal ratio; also: series mostly up to about 77 µM)
Outline: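 Stable Smad binding element-beta-lactamase HEK 293T cells; 5 hr compound exposure at 37 C under 5% CO2; 2 hr room-temperature substrate step; fluorescence excited at 405 nm, collected at 460 nm and 530 nm.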

[12] = molecular target: Thyrotropin-releasing hormone receptor (Homo sapiens) (UniProt P34981); assay: qHTS assay to identify small molecule antagonists of the thyrotropin-releasing hormone receptor (TRHR) signaling pathway (AID 1346877; active = well fitted inhibition curve with a large enough effect in the repeat runs, not every such curve was filed as active; also: series mostly up to about 51 µM)
Sequence of Thyrotropin-releasing hormone receptor (Homo sapiens) (P34981 whole entry, looked up): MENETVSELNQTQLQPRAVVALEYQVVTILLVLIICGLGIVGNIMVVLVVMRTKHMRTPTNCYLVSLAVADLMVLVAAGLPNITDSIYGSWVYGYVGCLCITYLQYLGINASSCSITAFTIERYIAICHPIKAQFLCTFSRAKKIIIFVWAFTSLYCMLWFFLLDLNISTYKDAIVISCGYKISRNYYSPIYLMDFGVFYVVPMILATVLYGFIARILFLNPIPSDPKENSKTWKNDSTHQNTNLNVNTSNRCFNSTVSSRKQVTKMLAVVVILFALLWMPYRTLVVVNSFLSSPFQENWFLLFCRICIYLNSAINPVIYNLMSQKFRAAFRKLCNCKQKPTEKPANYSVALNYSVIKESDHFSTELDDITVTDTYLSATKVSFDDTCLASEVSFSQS
Outline: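 Calcium signal in dye-loaded TRHR/HEK293 cells; compounds added 5 min before TRH (1 nM final); fluorescence monitored 3 min at 1 s steps.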

[13] = molecular target: Thyrotropin-releasing hormone receptor (Homo sapiens) (UniProt P34981); assay: qHTS assay to identify small molecule agonists of the thyrotropin-releasing hormone receptor (TRHR) signaling pathway (AID 1346891; calls by dose curve;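 also: HEK293 cells expressing TRHR with calcium dye readout; series mostly up to about 58 µM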)
Outline: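 In 1536-format, 1500 TRHR-Hek293 cells per well grew 18 h, took up calcium dye for 2 h at 37 °C, received compound, and were read kinetically; 15-point titrations, triplicates.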

[14] = Caspase-3/7 induction in HepG2 cells by small molecules, qHTS assay (AID 1346978); also: nearly all actives have a fitted effect of over 15% in size
Outline: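 Wild-type HepG2 cells, 2,000/well, settled 5 hr at 37 C and 5% CO2, then compound-treated for 17 hr; caspase-3/7 activity read by luminescent Caspase-Glo 3/7 after 30 min at room temperature.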

[15] = Caspase-3/7 induction in CHO-K1 cells by small molecules, qHTS assay (AID 1346980); also: nearly all actives have a fitted effect of over 15% in size
Outline: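 Wild-type CHO-K1 cells exposed to compounds for 17hr at 37 C, 5% CO2. Caspase-3/7 activity then measured by Caspase-Glo 3/7 luminescence after 30min at room temperature.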

[16] = qHTS assay to identify small molecule agonists or antagonists of the thyroid stimulating hormone receptor (TSHR) signaling pathway - wild type cell line counter screen (AID 1259384; calls by dose curve)
Outline: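 Wild-type Hek293 cells, 800/well, 18 h at 37C, then compound with Ro20-1724 for 30 min RT. cAMP by HTRF (cAMP-d2/anti-cAMP cryptate), 1 h RT, fluorescence read. 15 concentrations, triplicates.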

[17] = molecular target: Thyrotropin receptor (Homo sapiens) (UniProt P16473); assay: qHTS assay to identify small molecule antagonists of the thyroid stimulating hormone receptor (TSHR) signaling pathway (AID 1259385; calls by dose curve; also: nearly all actives have a fitted effect of over 20% in size)
Sequence of Thyrotropin receptor (Homo sapiens) (P16473 whole entry, looked up): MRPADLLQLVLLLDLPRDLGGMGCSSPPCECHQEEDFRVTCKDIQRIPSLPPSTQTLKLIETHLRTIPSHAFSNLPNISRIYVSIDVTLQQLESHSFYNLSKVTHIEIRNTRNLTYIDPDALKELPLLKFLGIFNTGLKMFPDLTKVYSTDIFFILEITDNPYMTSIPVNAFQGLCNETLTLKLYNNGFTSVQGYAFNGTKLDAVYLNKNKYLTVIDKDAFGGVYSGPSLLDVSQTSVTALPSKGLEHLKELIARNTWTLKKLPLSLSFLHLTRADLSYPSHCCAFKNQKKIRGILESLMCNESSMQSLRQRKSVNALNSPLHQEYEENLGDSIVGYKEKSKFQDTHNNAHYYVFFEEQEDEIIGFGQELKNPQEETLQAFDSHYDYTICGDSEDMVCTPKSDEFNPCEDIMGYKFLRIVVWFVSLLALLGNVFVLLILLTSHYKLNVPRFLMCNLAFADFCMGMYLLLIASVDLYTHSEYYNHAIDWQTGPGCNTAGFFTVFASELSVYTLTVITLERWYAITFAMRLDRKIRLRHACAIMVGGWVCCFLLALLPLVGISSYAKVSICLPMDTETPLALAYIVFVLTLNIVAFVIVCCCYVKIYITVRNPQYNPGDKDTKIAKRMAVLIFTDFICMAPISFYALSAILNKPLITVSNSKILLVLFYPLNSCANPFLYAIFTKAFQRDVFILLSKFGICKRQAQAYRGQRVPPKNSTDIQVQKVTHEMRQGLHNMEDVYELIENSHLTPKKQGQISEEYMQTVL
Outline: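 TSHR-HEK293 cells (800/well) plated 18 h, then compounds with Ro20-1724 and TSH at 1.5 ng/mL final, 30 min at room temperature. cAMP quantified by HTRF (cAMP-d2/anti-cAMP-cryptate, 1 h); 15 concentrations in triplicate.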

[18] = qHTS assay to identify small molecule antagonists of the progesterone receptor (PR) signaling pathway - cell viability counter screen (AID 1346798); also: series mostly up to about 92 µM; nearly all actives have a fitted effect of over 50% in size
Outline: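 ATP content as viability readout: CellTiter-Glo luminescence, 30 min room temperature, in PR-UAS-bla HEK293T cells after 16 hr compound/R5020 treatment at 37C and 5% CO2.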

[19] = Human pregnane X receptor (PXR) small molecule agonists, qHTS cell viability counter screen (AID 1346977); also: nearly all actives have a fitted effect of over 50% in size; also: potency is read from the fitted curve at half-maximal effect
Outline: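 Readout is CellTiter-Fluor fluorescence from PXR-Luc HepG2 cells. Plated cells rested 5hr, then were treated with compounds for 24hr at 37C and 5% CO2, with reagent present during the last hour.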

[20] = Caspase-3/7 induction in CHO-K1 cells by small molecules, qHTS cell viability counter screen (AID 1346979); also: nearly all actives have a fitted effect of over 35% in size
Outline: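 To flag cytotoxic compounds, treated CHO-K1 wild-type cells were given CellTiter-Fluor at 16hr and read fluorescently after 1hr at 37C; the caspase-3/7 luminescence was measured in these same wells.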

SMILES | Potency [1] | Potency [2] | Potency [3] | Potency [4] | Potency [5] | Potency [6] | Potency [7] | Potency [8] | Potency [9] | Potency [10] | outcome [11] | Potency [12] | outcome [13] | Potency [14] | outcome [15] | outcome [16] | Potency [17] | Potency [18] | Potency [19] | Potency [20]
CC1=C(C)S(=O)(=O)CCS1(=O)=O | inactive | inactive | inactive | inactive | inactive | inactive | inactive | inactive | inactive | inactive | inactive | inactive | inactive | inactive | inactive | – | – | – | – | –
CN(C)CCCN | inactive | – | inactive | inactive | inactive | inactive | inactive | inactive | inactive | inactive | inactive | inactive | inactive | inactive | inactive | inactive | inactive | inactive | inactive | inactive
C#CCN(C)Cc1ccccc1 | inactive | – | inactive | inactive | inactive | inactive | inactive | inactive | inactive | inactive | inactive | inactive | inactive | inactive | inactive | inactive | – | inactive | inactive | inactive
CC(O)COCC(C)O (centres undefined) | inactive | – | inactive | inactive | inactive | inactive | inactive | inactive | inactive | inactive | inactive | – | – | inactive | inactive | inactive | inactive | inactive | inactive | inactive
Cc1cnc(C(=O)NCCc2ccc(S(=O)(=O)NC(=O)NC3CCCCC3)cc2)cn1 | inactive | – | inactive | inactive | inactive | inactive | inactive | inactive | inactive | inactive | inactive | – | – | inactive | inactive | inactive | – | inactive | inactive | inactive
COc1ccc(NC(C)=O)cc1N | inactive | – | inactive | inactive | inactive | inactive | inactive | inactive | inactive | inactive | inactive | inactive | inactive | inactive | inactive | inactive | inactive | inactive | inactive | –
c1ccc2c(c1)ccc1ccccc12 | inactive | inactive | inactive | inactive | inactive | inactive | inactive | inactive | inactive | inactive | inactive | inactive | inactive | inactive | inactive | inactive | inactive | inactive | inactive | –
Nc1cc([N+](=O)[O-])ccc1O | inactive | inactive | inactive | – | 43.3 µM (active) and 27.2 µM (active) | inactive | inactive | inactive | inactive | inactive | inactive | inactive | inactive | inactive | inactive | inactive | – | inactive | 39.8 µM (active) and 54.2 µM (active) | –

Source: PubChem BioAssay (Tox21)
